CHRM1 PAM – potentiates human M1 receptor response to acetylcholine; actives 0.088% (n = 360,000); CHO-K1 hM1, Fluo-8 calcium fluorescence, ACh EC20; 0% = ACh EC20, 100% = maximal ACh; activation, % at 3 µM; AID 588819; in the data active = activation above about 19%, passing the limit was not always enough
Target sequence (P11229 whole entry, looked up): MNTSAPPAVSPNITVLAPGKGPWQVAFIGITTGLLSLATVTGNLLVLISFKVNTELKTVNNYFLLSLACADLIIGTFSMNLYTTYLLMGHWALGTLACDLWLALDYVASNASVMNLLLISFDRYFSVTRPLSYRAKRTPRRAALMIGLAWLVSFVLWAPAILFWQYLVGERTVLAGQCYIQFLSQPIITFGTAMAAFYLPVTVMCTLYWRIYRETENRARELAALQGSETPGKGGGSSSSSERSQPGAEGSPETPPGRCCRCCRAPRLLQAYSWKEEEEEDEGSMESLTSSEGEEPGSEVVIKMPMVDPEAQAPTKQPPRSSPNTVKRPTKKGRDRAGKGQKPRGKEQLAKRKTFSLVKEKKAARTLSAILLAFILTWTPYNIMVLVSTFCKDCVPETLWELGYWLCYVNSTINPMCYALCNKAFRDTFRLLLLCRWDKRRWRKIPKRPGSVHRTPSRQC
Myeloid diff MLP – myeloid differentiation induction | ER-HoxA9 myeloid progenitors, lysozyme-GFP differentiation, flow cytometry | calls only at 10 µM | actives 1% (n = 360,000) | AID 624256;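 active = normalized GFP-positive differentiation at or above the plate's own cutoff, the solvent-only control mean plus 3 SD; inconclusive = no clear call, values can overlap the other calls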;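 also: cells exposed to compound for four days before flow analysis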
CHRM1 agonist – agonists of human M1 muscarinic receptor | activation, % at 3 µM | AID 588814 | P11229 | CHO-K1 hM1, Fluo-8 calcium fluorescence, agonist mode; 0% DMSO, 100% acetylcholine EC100 | actives 0.33% (n = 360,000);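 active = activation above the run's mean compound activation plus 3 SD, cut at about 16% in these data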;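 also: peak over basal fluorescence ratio within a 140 s kinetic read after compound addition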
SKN-1 block – blocks SKN-1 activity in C. elegans; C. elegans VP596 Pgst-4::GFP/RFP ratio, acrylamide-induced, 24 h; inhibition, % at 21.8 µM; actives 0.49% (n = 360,000);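 active = interference check ratio from 0.5 to 1.5 plus GFP to RFP signal ratio inhibition reaching or exceeding a fixed threshold, cut at about 30% in these data, passing the limit was not always enough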
M1 antag – antagonists of human M1 muscarinic receptor; P11229; CHO-K1 hM1, Fluo-8 calcium fluorescence, ACh EC80 antagonist; inhibition, % at 3 µM; actives 1.3% (n = 360,000);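 active = percent inhibition above its own plate's cutoff, namely the mean of that plate's compound wells plus 3 SD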;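 also: peak over basal fluorescence ratio during 140 s after agonist addition; 0% = ACh EC80 plus DMSO and 100% = DMSO alone without agonist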
ATG4B inh – blocks human ATG4B protease cleavage of LC3 substrate; Q9Y4P1; ATG4B cleavage of LC3-PLA2, NBD-HPC fluorescence, 1 h; inhibition, % at 8.33 µM; actives 0.51% (n = 340,000); AID 504462; in the data active = inhibition above about 40%
The depositor's hits bear a star; i = inactive; u = inconclusive; x = not tested or not shown; + = active, no number. Rows were chosen to be rich in hits. Some 3.5% of all compounds tested hit in one or more screens of this group.

SMILES	CHRM1 PAM	Myeloid diff MLP	CHRM1 agonist	SKN-1 block	M1 antag	ATG4B inh
CCOC(=O)C1CCCCN1Cc1ccc(-c2ccccc2)cc1 (stereo not given)	10	i	-2	2	-6	7
Cc1cccc2sc(N(CCCN(C)C)C(=O)c3ccc(Cl)s3)nc12	-18	i	-3	-10	51*	22
CCCCn1nc(NS(=O)(=O)c2cccc3nonc23)c2cc3cccc(C)c3nc21	10	i	-5	10	-3	0
CCCNC(=O)C1CN(S(=O)(=O)c2ccc(Cl)s2)c2ccccc2O1 (stereo not given)	2	i	-6	20	-6	-3
O=C(CN1CCOCC1)Nc1ccccc1Sc1ccc(Cl)cc1	-14	i	-7	5	22*	-7
CCCNC(=O)COC(=O)C1CCN(S(=O)(=O)c2ccc3c(c2)OCCO3)CC1	8	i	-1	45*	-7	-3
CC(C)(C)c1cc2cccnc2n1Cc1cccc(Cl)c1	-12	i	-5	8	31*	16
Cc1ccc(S(=O)(=O)N2CCN(C(=O)COC(=O)c3ccc(O)cc3)CC2)c(C)c1	-12	i	0	0	30*	-14
O=C(c1ccc(F)cc1)N(Cc1cccs1)C1CCS(=O)(=O)C1 (stereo not given)	4	i	-2	14	-9	1
COc1ccccc1C#Cc1cnc2c(c1)C(=O)N([C@H](C)CO)C[C@H](C)[C@@H](CN(C)S(=O)(=O)c1cn(C)cn1)O2	-10	i	-2	-2	5	x
O=C(CSc1nnc2ncccn12)Nc1cccc2ccccc12	12	i	-1	-8	-1	-5
N#C/C(=C\c1ccc(Cl)cc1)c1nc(-c2ccco2)cs1	1	+	-4	52	0	-11
Cc1sc2ncnc(OCC(=O)N3CC(=O)Nc4ccccc43)c2c1C	1	i	-4	8	-4	-3
COc1cccc(OC)c1C(=O)NC(C)C12CC3CC(CC(C3)C1)C2 (stereo not given)	-7	i	-2	-4	0	-19
O=C(CCC(=O)c1cccs1)NCCc1ccc(F)cc1	-2	i	-4	6	-4	0
COc1ccccc1OCCOCCOc1ccc(C)cc1Br	2	+	-8	4	-2	-15
COc1ccc(C(=O)N(C)CCCC2CCCC2)cc1OC1CCN(C(C)C)CC1	-18	i	-6	10	30*	7
Cc1cccc(C2(c3cccc(C)c3)OC(=O)c3ccccc32)c1	-2	+	-1	-6	5	-1
CCOC(=O)C1=C(C)N=c2s/c(=C\c3ccc(OC(C)=O)cc3)c(=O)n2C1/C=C/c1ccccc1 (stereo not given)	11	+	-5	-9	0	-4
COc1ccc(/C=N/NC(=O)c2ccc(CN3C(=O)c4cccc5cccc3c45)cc2)cc1O	1	i	23*	9	0	-19
Nc1ccc(CN2CCCCCC2)cc1	-6	+	-6	-4	7	3
O=C(NCc1ccccc1)C1COc2ccccc2O1 (stereo not given)	7	i	-5	-24	-10	-13
CN1c2cccc3cccc(c23)N(C)C1c1cccs1	6	i	-4	10	-10	2
CC(=O)Nc1ccc(-c2ccnc3c2CC(C(=O)Nc2cccc(Oc4ccccc4)c2)O3)cc1 (stereo not given)	1	i	-1	-12	7	x
COc1ccc(-c2cnc3c(NC(C)=O)cc(-c4cc(F)ccc4OC)cn23)cc1OC	22	u	17*	11	1	x
SMILES	CHRM1 PAM	Myeloid diff MLP	CHRM1 agonist	SKN-1 block	M1 antag	ATG4B inh
COc1ccc(-c2cc(NC(=O)c3cncn3-c3ccccc3)ccc2OC)cc1	11	+	-3	-17	-10	-10
CC(=O)Nc1ccc(NC2=CC(=O)c3ccccc3C2=O)cc1	4	i	-7	11	-9	-1
COc1ccc(CCN(/C=C2\Sc3ccccc3C2=O)C(C)=O)cc1OC	20	+	0	8	-20	0
CCOc1ccc(NS(=O)(=O)c2ccc3c(c2)CCN3C(C)=O)cc1	10	+	-4	14	-19	-3
Nc1nc2ccccc2nc1N1CCCC1	4	i	-7	-2	-6	3
Brc1cc2c(cc1Br)OCCOCCOCCOCCO2	2	i	-7	0	-9	-9
CCOc1ccccc1NC(=O)c1ccccc1-c1ccccc1	6	i	-5	21	-14	1
COc1ccc(-c2sc3cc(OC)ccc3c2-c2ccc(OCCN3CCCCC3)cc2)cc1	x	+	x	31	x	x
O=c1[nH][nH]c2c1C(c1cccc(C(F)(F)F)c1)OC(CCc1ccccc1)C2 (stereo not given)	x	i	x	-8	x	x
CSc1ccc(C(=O)C2CCCN(Cc3cccc4nccnc34)C2)cc1 (stereo not given)	-25	i	-8	-11	68*	11
COc1ccc(-c2n[nH]c(=S)n2-c2ccc(C)cc2C)cc1	8	i	6	4	-16	3
CC(C)Sc1sc(C(=O)O)c(-c2ccc(Cl)cc2)c1C#N	5	i	-3	3	-14	20
C[N+](C)(C)CCCCCCC(=O)/C=N/O	-11	i	36*	4	5	3
CCN1CCN(c2ncc(C(=O)N3CCN(c4ccccc4OC)CC3)c3ccccc23)CC1	-23	i	-7	-4	21*	-13
COc1cc(C(=O)Nc2cc(-c3nc4cc(C)ccc4o3)ccc2C)cc(OC)c1OC	7	i	-4	6	0	0
CCC1Oc2ccc(C)cc2N(CC(=O)N(Cc2cccnc2)Cc2ccc(C)o2)C1=O (stereo not given)	-8	i	-10	2	7	10
Cc1cc(C)c(C#N)c(Sc2nc(C)c([N+](=O)[O-])c(C)c2C#N)n1	8	+	13	-5	6	x
O=C(NCc1ccccc1)c1cccc(NC(=O)C2CC2)c1	-5	i	-2	4	4	5
CCCCN1C(=N)N([C@@H](CCC)CN2CCC[C@H]2CN2C(N)=NC[C@@H]2Cc2ccccc2)C[C@H]1Cc1ccccc1	-35	i	-13	-7	36*	11
Cn1c(=O)c2c(nc3n2CC(O)CN3c2ccccc2)n(C)c1=O (stereo not given)	7	i	-3	-6	-13	1
CCCCOc1ccc2c(c1)/C(=C(\C(Cl)=C(Cl)Cl)[N+](=O)[O-])N2	-7	+	-2	10	7	7
COc1cccc(OC)c1OCCCCCCN1CCN(C)CC1	2	i	-11	8	-17	-1
